# Assay results taken from PubChem BioAssay.
# The source made the active and inactive calls. Unless noted, no rule for the calls is given here.
# Columns and labels:
# [1] = Plasmodium falciparum growth inhibition, primary screen, strain 3D7, DAPI fluorescence, 100 nL (AID 1184);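 also: parasites grown inside human red blood cells in medium with human serum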; details: P. falciparum 3D7 growth, 3 d, higher = more signal
# [2] = target: Homeobox protein Hox-A13 (Mus musculus) (UniProt Q62424); assay: inhibitors of HoxA13-DNA binding, primary screen, biochemical, fluorescence polarization, labeled oligonucleotide (AID 1185); details: 15 min, higher = more signal, called active from +8 up or from −8 down
# [3] = inhibitors of hydroxyurea-induced Chk1 phosphorylation, primary screen, imaging, HeLa, phospho-Chk1 antibody, percent positive cells (AID 1186); details: hydroxyurea-induced phospho-Chk1 immunofluorescence imaging, higher = more signal
# [4] = inhibitors of hydroxyurea-induced Chk1 phosphorylation, primary screen, imaging, HeLa, phospho-Chk1 nuclear intensity (AID 1187); details: hydroxyurea-induced phospho-Chk1 immunofluorescence imaging, higher = more signal; also: test concentration not given here
# Sequence of Homeobox protein Hox-A13 (Mus musculus) (Q62424 whole entry, looked up): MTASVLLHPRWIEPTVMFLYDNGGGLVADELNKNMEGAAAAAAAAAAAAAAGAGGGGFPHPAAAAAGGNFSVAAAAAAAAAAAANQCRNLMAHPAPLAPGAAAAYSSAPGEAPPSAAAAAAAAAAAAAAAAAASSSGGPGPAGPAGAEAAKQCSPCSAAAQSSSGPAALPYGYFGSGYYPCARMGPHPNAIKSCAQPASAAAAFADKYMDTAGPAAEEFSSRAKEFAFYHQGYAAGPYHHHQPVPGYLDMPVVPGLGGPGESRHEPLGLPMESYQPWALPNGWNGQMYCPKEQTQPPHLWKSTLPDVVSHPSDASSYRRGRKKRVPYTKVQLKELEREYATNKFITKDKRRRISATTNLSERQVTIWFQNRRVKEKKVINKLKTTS
Structure (SMILES),z-score [1],z-score [2],z-score [3],z-score [4]
CO[C@H]1O[C@H](CO)[C@@H](OC(=O)Nc2ccccc2)[C@H](OC(=O)Nc2ccccc2-c2ccccc2)[C@@H]1OC(=O)Nc1ccccc1-c1ccccc1,-2.3,-1.96 (inactive),-0.515 (inactive),-0.367 (inactive)
CCCCCN1CC=CC23O[C@@H]4/C=C\CCC(C)OC(=O)C4[C@H]2C(=O)N(CCCO)[C@@H]3C1=O (some centres undefined),-0.186,-3.86 (inactive),-0.183 (inactive),0.0885 (inactive)
O=C(NCC(F)(F)F)[C@@H]1c2ccccc2C(=O)N(C2Cc3ccccc3C2)[C@H]1c1ccc(CO)cc1,0.824,-1.6 (inactive),-0.606 (inactive),-0.842 (inactive)
C=CC[C@@]1(C(=O)NCc2ccccc2)N=C(c2ccc(OCCCO)cc2)O[C@@H]1c1ccccc1,-2.24,-6.13 (inactive),-0.762 (inactive),-0.974 (inactive)
O=C1c2ccccc2C(=O)c2cc([C@H]3Oc4ccccc4S(=O)(=O)N4CCC[C@@H]34)ccc21,-1.27,-3.19 (inactive),-0.4 (inactive),-0.252 (inactive)
COC(=O)c1c(CC[C@@H](CO)NC(=O)Nc2ccc(OC)cc2)oc(C(=O)Cc2ccccc2)c1C(=O)OC,-0.83,-4.5 (inactive),0.0211 (inactive),0.406 (inactive)
